Compound activity: PubChem BioAssay, National Center for Advancing Translational Sciences (NCATS)
An excerpt weighted towards active compounds, which were near 7.5% of everything screened.
Rab9 prom act – qHTS Assay for Rab9 Promoter Activators; Huh7 Rab9 promoter-luciferase reporter, luminescence, 24 h; Potency, µM (highest dose often 9.22 µM), inactives show top-dose activation, negative = inhibition, actives largely listed as activators; hit rate 2.8% among 320,000; also: % of control where 0% means no effect; nearly all actives have a fitted effect of over 60% in size
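Luminescence from Amplite-detected luciferase (10 minutes, ambient) reports Rab9 promoter activation. Before that, stable Rab9-luciferase Huh7 cells (1500/well, reduced-serum OP-MEM I plus 10% FBS) were exposed to compound for 24 hours at 37C.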
FLuc modulator – qHTS profiling assay for firefly luciferase inhibitor/activator using purifed enzyme and Km concentrations of substrates (counterscreen for miR-21 project) | Luciferin 4-monooxygenase (Photinus pyralis), P08659 | purified FLuc, Km substrates, luminescence inhibition | Potency, µM (top dose mostly 57.5 µM), for the others: at the highest dose activity change, negative = inhibition, most hits filed as inhibitors | hit rate 6.9% among 360,000;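 also: plate controls were vehicle for no effect and reference inhibitor for full effect; nearly all actives have a fitted effect of over 55% in size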
Target sequence (P08659 whole entry, looked up): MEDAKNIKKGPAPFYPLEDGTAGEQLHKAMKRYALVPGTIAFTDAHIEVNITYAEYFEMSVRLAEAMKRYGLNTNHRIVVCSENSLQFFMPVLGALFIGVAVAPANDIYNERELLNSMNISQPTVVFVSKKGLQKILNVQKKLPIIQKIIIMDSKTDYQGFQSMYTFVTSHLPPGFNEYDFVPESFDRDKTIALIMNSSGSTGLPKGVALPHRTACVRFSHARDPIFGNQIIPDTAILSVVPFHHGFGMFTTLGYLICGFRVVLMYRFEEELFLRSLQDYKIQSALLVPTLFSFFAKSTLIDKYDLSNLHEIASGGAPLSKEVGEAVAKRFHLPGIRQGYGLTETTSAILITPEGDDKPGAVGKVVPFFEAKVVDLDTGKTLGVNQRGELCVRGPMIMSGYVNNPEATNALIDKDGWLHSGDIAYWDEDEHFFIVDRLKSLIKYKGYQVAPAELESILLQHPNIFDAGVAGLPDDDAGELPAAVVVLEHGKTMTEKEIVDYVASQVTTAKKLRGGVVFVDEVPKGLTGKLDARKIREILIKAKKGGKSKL
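Biochemical qHTS of compounds, final roughly 60 µM downward over six points, against 10 nM purified firefly luciferase using Km concentrations of substrates (10 uM D-luciferin, 10 uM ATP) in Tris acetate pH 7.5 buffer; luminescence output.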
SMN2 splice up – qHTS Assay for Enhancers of SMN2 Splice Variant Expression; Potency, µM (highest dose often 46.1 µM), inactives show at the top dose activity change, positive = activation, most hits filed as activators; HEK293 SMN2-luciferase splicing reporter, luminescence, 30-36 h; hit rate 2.8% among 210,000; also: % of control where 0% means no effect; nearly all actives have a fitted effect of over 55% in size
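qHTS luciferase splicing reporter: luminescence rises when SMN2 exon 7 is included in transfected HEK293 cells. Compound exposure lasted 30-36 h at 37C, with 4.5 mM final sodium butyrate as control, followed by a ONE-Glo read.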
NPC1 prom act – qHTS Assay for NPC1 Promoter Activators | Potency, µM (highest dose often 9.22 µM), for the others: at the highest dose activation, most hits filed as activators | Huh7 NPC1 promoter luciferase reporter, 24 h | AID 485313, 2010 | hit rate 2.4% among 320,000; also: % of control where 0% means no effect; nearly all actives have a fitted effect of over 60% in size
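Cells: Huh7 expressing luciferase under the NPC1 promoter, 1500/well. Seeded 2 h, compound added, incubated 24 h at 37 °C. Luciferase reagent, 10 min ambient, then luminescence.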
ELG1 genotoxic – qHTS screen for small molecules that induce genotoxicity in human embryonic kidney (HEK293T) cells expressing luciferase-tagged ELG1; HEK293T ELG1-luciferase reporter, luminescence, 16 h; Potency, µM (doses to about 46 µM), for the others: at the top dose activity change, positive = activation, usual class: activators; hit rate 1.3% among 330,000; AID 504466, 2011; also: % of control where 0% means no effect; nearly all actives have a fitted effect of over 60% in size
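HEK293T cells expressing luciferase-tagged ELG1 were exposed to compound or DMSO vehicle for 16 hr at 37 °C and 5% CO2. Luciferase activity was then measured with ONE-Glo after 30 min at room temperature.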
Luc counter – Counterscreen for Luciferase (Kinase-Glo TM) Inhibition; Luciferin 4-monooxygenase (Photuris pensylvanica), Q27757; Kinase-Glo luciferase, ATP luminescence, 8 min; Potency, µM (titrated, usually from 38.3 µM), inactives show top-dose activity change, negative = inhibition, actives largely listed as inhibitors; hit rate 0.28% among 200,000; AID 1379, 2008; also: % is scaled to controls: 0 for no effect and ±100 for the full control effect; nearly all actives have a fitted effect of over 60% in size
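Compounds were added to a substrate mix at pH 7.2 (50 mM imidazole, 10 uM ATP, within the enzyme's linear range), followed by Kinase-Glo detection reagent; luminescence was measured after 8 minutes at ambient temperature.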
Starred values were filed as active, the others as inactive; u = inconclusive; x = no result shown; [ ] = another dose, or the depositor's remark. Calls follow the shape of the dose curve; as a rule, active = well fitted curve in the direction sought with a large enough effect; inconclusive = small, poorly fitted or top-dose-only effect, or another doubt; inactive = no such curve, though single readings can be large; an effect the other way counts as inactive or inconclusive. Potency is read from the fitted curve at half-maximal effect.

SMILES	Rab9 prom act	FLuc modulator	SMN2 splice up	NPC1 prom act	ELG1 genotoxic	Luc counter
O=C(c1cc2cc([N+](=O)[O-])ccc2oc1=O)N1CCN(c2ncccn2)CC1	-6.6%	2.8%	-4.5%	0.0%	-0.2%	-0.6%
Cc1cc(-c2nnc(CCC(=O)NC(C)c3ccc(F)cc3)o2)no1 (stereo not given)	-1.7%	-9.3%	x	-2.1%	0.5%	-0.5%
CCCCC(=O)Nc1cc(C(=O)NCCc2ccccc2)ccc1Cl	2.51µM*	-4.2%	7.94µM*	2.24µM*	u	1.9%
Cn1c(=O)c(C(=O)NCc2ccc(F)cc2)c(O)c2ccccc21	6.0%	-14.6%	x	-1.6%	0.4%	x
CC1CCC2C(=O)N(c3ccccc3OC(=O)c3ccccc3F)C(=O)C2C1 (stereo not given)	-8.2%	7.3%	-9.3%	-3.5%	-4.3%	2.5%
O=C(CNC(=O)c1ccc(Br)cc1)c1ccccc1	2µM*	4.78µM*	x	2.82µM*	u	x
Fc1ccc(N/N=C/c2ccncc2)c(F)c1	u	u	u	u	u	-5.1%
COc1ccc2nc(NNC(=O)C3COc4ccccc4O3)sc2c1 (stereo not given)	-0.5%	-12.0%	-3.2%	0.1%	1.5%	-1.8%
Cc1ccc(N=Cc2cccc(O)c2O)c(C)c1	8.8%	u	21.1%	1.4%	-1.6%	-15.2%
COc1cccc(C(=O)Nc2nnc(SCC(=O)NC3CC3)s2)c1	u	5.36µM*	x	u	u	x
CC1=CC(=C2C(=O)c3ccccc3C2=O)C=C(C)N1Cc1ccco1	1.58µM*	3.38µM*	14.1µM*	2.24µM*	17.8%	-6.3%
CC(C)c1ccc(OCC(=O)Nc2ccc3oc(=O)ccc3c2)cc1	8.6%	u	x	4.4%	-1.3%	x
O=C(Nc1cccnc1)c1ccc2c(c1)C(=O)N(CC1CCCO1)C2=O (stereo not given)	-1.0%	2.8%	-3.3%	-4.4%	-0.4%	-0.6%
O=C(Nc1ccc(Cl)cc1)C1=Cc2cc(Cl)ccc2OC1	-0.3%	-4.1%[2.3 µM]	27.4%	1.7%	-5.0%	0.2%
Oc1cccc(/C=N/Nc2cccc3cccnc23)c1	u	0.675µM*	x	u	u	-16.5%
Cc1ccc(NC(=O)c2ccccc2O)cc1	0.631µM*	0.953µM*	2.82µM*	2µM*	u	-4.5%
Cc1ccc2c(c1)N(C(=O)Nc1cccc3c1CCCC3)CCO2	x	4.2%	x	x	x	x
Cc1ccc2nc(-c3ccccc3)cc(C(=O)N(C)CC(=O)Nc3ccccc3Br)c2c1	-0.6%	16.9µM*	x	0.8%	-10.2%	x
Cc1cc(CN(C)C(=O)c2ccc3nc(Cc4ccccc4F)oc3c2)on1	3.16µM*	u	x	2.82µM*	-3.1%	x
O=C(c1ccc(Cl)c(Cl)c1)c1cnc(Nc2ccccc2)s1	5.7%	5.5%	-4.0%	0.9%	2.2%	-4.4%
CC(=O)c1cccc(Nc2nn(-c3ccc(OC(F)(F)F)cc3)nc2C(C)=O)c1	x	6.01µM*	-9.1%	x	x	x
Cc1nc(C)c(-c2csc(Nc3ccc(C(=O)O)c(O)c3)n2)s1	4.0%	12µM*	x	-1.9%	-4.0%	x
Nc1cc(N)nc(CS)n1	-5.6%	-2.2%	x	-0.1%	0.0%	x
O=C(Oc1ccc(-c2cnc3ccccc3n2)cc1)c1ccc(Br)o1	27.3%	u	u	u	9.2µM*	8.9%
Fc1cccc(Cl)c1CNCc1cccnc1	8.6%	-1.7%	x	-4.2%	-6.3%	x
SMILES	Rab9 prom act	FLuc modulator	SMN2 splice up	NPC1 prom act	ELG1 genotoxic	Luc counter
Cc1oc(-c2ccccc2)nc1Cn1c(=O)cc(-c2ccccc2)c2c(C)nn(C)c21	x	0.8%	x	x	x	x
FC(F)(F)c1ccccc1Cl	x	x	6.2%	x	x	x
O=C(COC(=O)c1nc(Cl)c(Cl)c(Cl)c1Cl)c1ccc[nH]1	-0.3%	4.4%	x	4.3%	u	x
COc1ccc(O)c(C(=O)CC(=O)c2ccc(F)cc2)c1	0.708µM*	12µM*	2.24µM*	0.562µM*	u	-1.9%
CCC(Sc1ncnc2c1nnn2-c1ccc(F)cc1)C(=O)OC (stereo not given)	u	5.36µM*	6.5%	u	u	-2.6%
O=C(NCC1CCCN(C(=O)c2cscn2)C1)c1ccccc1Cl (stereo not given)	-0.6%	u	x	-0.3%	7.8%	-1.0%
COc1c(OC(C)=O)ccc(/C=C/c2ccc3ccccc3n2)c1[N+](=O)[O-]	u	1.51µM*	22.4µM*	u	u	2.8%
Cc1cc(C(=O)Nc2cccnc2)on1	-1.2%	1.7%	7.4%	-4.2%	7.4%	1.1%
O=[N+]([O-])c1cccc(S(=O)(=O)Nc2cccc(-c3ccc(N4CCCC4)nn3)c2)c1	12.2%	9.53µM*	x	-1.7%	u	x
COCCN1Cc2cccc(C(=O)Nc3ccc4c(c3)OCCO4)c2C1=O	0.1%	21.3µM*	-18.5%	-0.2%	u	-12.4%
COC(=O)c1sccc1NC(=O)Nc1cccc(C)c1	2.5%	4.78µM*	x	1.7%	u	x
Cn1c(CC(=O)Nc2ccccc2F)nnc1SCC(=O)N1CCOCC1	6.3%	-15.2%	x	10.2%	23.1%	x
Cc1nn(-c2ccccc2)c(N)c1N=O	-2.7%	5.2%	x	-3.7%	7.1%	x
CCN1CCN(CCC(=O)Nc2ccccc2OC)CC1	1.3%	1.0%	-8.2%	-0.9%	2.1%	-3.9%
Cc1ccc(Cn2nnc3c(=O)[nH]c(C4CCCN(S(=O)(=O)c5ccccc5)C4)nc32)cc1 (stereo not given)	24.5%	-1.4%	-18.4%	13.1%	20.6µM*	-0.1%
CCOC(=O)c1ccc(NC(=O)c2ccc3c(c2)C(=O)N(CC2CCCO2)C3=O)cc1 (stereo not given)	-1.6%	-11.1%	x	1.0%	-8.2%	x
c1ccc(SCCc2ccncc2)cc1	-1.4%	-22.3%	-21.7%[9.22 µM]	10.8%	0.7%	-1.3%[7.66 µM]
CN1C=CC=C/C1=C1/N=C(c2ccccc2)OC1=O	3.16µM*	u	u	u	3.1%	1.2%
CC(=O)c1ccc(C(=O)N2CCCC(CNC(=O)c3ccccc3Cl)C2)cc1 (stereo not given)	8.1%	-4.0%	x	-0.7%	5.8%	x
